In the supplement of paper PMC8728848:
This excerpt belongs to a sample that is enriched for the strongest signals.

Assays:
Experiment in all cases: glycan array binding signal (z-score within array); higher = stronger binding
Details in all cases: glycan notation: IUPAC condensed, linker removed
[1] = target: Glc(a1-2)Glc(a1-2)Glc(a1-2)Glc(a1-2)Glc(a1-2)Glc(a1-2)Glc(a1-2)Glc(a1-2)Glc
Outline: (§1)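 The binding signal is a Z-score computed within each array. Data were drawn from 3228 arrays in the Consortium for Functional Glycomics database, restricted to those with a known protein sequence. Scores were averaged over arrays of the same protein sequence at different concentrations or buffers, and over linkers, and negative values can be taken as non-binding.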

[2] = target: Glc(a1-3)Glc(a1-3)Glc(a1-3)Glc(a1-3)Glc(a1-3)Glc(a1-3)Glc(a1-3)Glc(a1-3)Glc(a1-3)Glc(a1-3)Glc(a1-3)Glc
Outline: as §1

[3] = target: Glc(a1-4)Glc(a1-4)Glc(a1-4)Glc
Outline: as §1

[4] = target: Glc(a1-4)Glc(a1-4)Glc(a1-4)Glc(a1-4)Glc(a1-4)Glc
Outline: as §1

[5] = target: Glc(a1-4)Glc(a1-4)Glc(a1-4)Glc(a1-4)Glc(a1-4)Glc(a1-4)Glc(a1-4)Glc
Outline: as §1

[6] = target: Glc(a1-4)Glc(a1-4)Glc(a1-4)Glc(a1-4)Glc(a1-4)Glc(a1-4)Glc(a1-4)Glc(a1-4)Glc(a1-4)Glc(a1-4)Glc(a1-4)Glc
Outline: as §1

[7] = target: Glc(b1-3)Glc(b1-3)Glc(b1-3)Glc(b1-3)Glc(b1-3)Glc
Outline: as §1

[8] = target: Glc(b1-3)Glc(b1-3)Glc(b1-3)Glc(b1-3)Glc(b1-3)Glc(b1-3)Glc(b1-3)Glc
Outline: as §1

Glc(b1-4)Glc(b1-4)Glc = target: Glc(b1-4)Glc(b1-4)Glc
Outline: as §1

[9] = target: Glc(b1-4)Glc(b1-4)Glc(b1-4)Glc(b1-4)Glc(b1-4)Glc(b1-4)Glc(b1-4)Glc(b1-4)Glc
Outline: as §1

[10] = target: Glc(b1-6)Glc(b1-6)Glc(b1-6)Glc(b1-6)Glc(b1-6)Glc(b1-6)Glc(b1-6)Glc(b1-6)Glc(b1-6)Glc
Outline: as §1

[11] = target: Glc(b1-2)Glc(b1-2)Glc(b1-2)Glc(b1-2)Glc(b1-2)Glc(b1-2)Glc(b1-2)Glc(b1-2)Glc
Outline: as §1

[12] = target: Glc(b1-3)Glc(b1-3)Glc(b1-3)Glc(b1-3)Glc(b1-3)Glc(b1-3)Glc(b1-3)Glc(b1-3)Glc(b1-3)Glc(b1-3)Glc(b1-3)Glc(b1-3)Glc
Outline: as §1

[13] = target: Glc(a1-3)Glc(a1-3)Man(a1-2)Man(a1-2)Man(a1-3)[Man(a1-3)[Man(a1-6)]Man(a1-6)]Man(b1-4)GlcNAc
Outline: as §1

[14] = target: Glc(a1-4)Glc(a1-4)Glc(a1-4)Glc(a1-4)Glc
Outline: as §1

[15] = target: Glc(a1-4)Glc(a1-4)Glc(a1-4)Glc(a1-4)Glc(a1-4)Glc(a1-4)Glc
Outline: as §1

[16] = target: Glc(b1-3)Glc(b1-3)Glc(b1-3)Glc
Outline: as §1

Glc(a1-2)Glc(a1-2)Glc = target: Glc(a1-2)Glc(a1-2)Glc
Outline: as §1

[17] = target: Glc(a1-4)Glc(a1-4)Glc(a1-4)Glc(a1-4)Glc(a1-4)Glc(a1-4)Glc(a1-4)Glc(a1-4)Glc(a1-4)Glc
Outline: as §1

[18] = target: Glc(b1-2)Glc(b1-2)Glc(b1-2)Glc(b1-2)Glc
Outline: as §1

[19] = target: Glc(b1-2)Glc(b1-2)Glc(b1-2)Glc(b1-2)Glc(b1-2)Glc(b1-2)Glc(b1-2)Glc(b1-2)Glc(b1-2)Glc(b1-2)Glc
Outline: as §1

[20] = target: Glc(b1-3)[Glc(b1-6)]Glc(a1-3)Glc(b1-3)[Glc(b1-6)]Glc
Outline: as §1

[21] = target: Glc(b1-4)Glc(b1-4)Glc(b1-3)Glc
Outline: as §1

[22] = target: Glc(b1-4)Glc(b1-4)Glc(b1-4)Glc(b1-4)Glc
Outline: as §1

[23] = target: Glc(b1-4)Glc(b1-4)Glc(b1-4)Glc(b1-4)Glc(b1-4)Glc(b1-4)Glc(b1-4)Glc(b1-4)Glc(b1-4)Glc
Outline: as §1

[24] = target: Glc(b1-4)Glc(b1-4)Glc(b1-4)Glc(b1-4)Glc(b1-4)Glc(b1-4)Glc(b1-4)Glc(b1-4)Glc(b1-4)Glc(b1-4)Glc(b1-4)Glc(b1-4)Glc
Outline: as §1

Glc(b1-6)Glc(b1-6)Glc = target: Glc(b1-6)Glc(b1-6)Glc
Outline: as §1

B1: Pul13 (Thermotoga maritima), O33840 (protein)
chain: ETTIVVHYHRYDGKYDGWNLWIWPVEPVSQEGKAYQFTGEDDFGKVAVVKLPMDLTKVGIIVRLNEWQAKDVAKDRFIEIKDGKAEVWILQGVEEIFYEKP
glycan array binding signal (z-score) [1]: -0.351 | glycan array binding signal (z-score) [2]: -0.3 | glycan array binding signal (z-score) [3]: 2.43 | glycan array binding signal (z-score) [4]: 3.61 | glycan array binding signal (z-score) [5]: 4.12 | glycan array binding signal (z-score) [6]: 3.44 | glycan array binding signal (z-score) [7]: -0.351 | glycan array binding signal (z-score) [8]: -0.351 | glycan array binding signal (z-score) (Glc(b1-4)Glc(b1-4)Glc): -0.351 | glycan array binding signal (z-score) [9]: -0.351 | glycan array binding signal (z-score) [10]: -0.351

B2: DC-SIGNR (Homo sapiens), Q9H2X3 (protein)
chain: QVSKVPSSLSQEQSEQDAIYQNLTQLKAAVGELSEKSKLQEIYQELTQLKAAVGELPEKSKLQEIYQELTRLKAAVGELPEKSKLQEIYQELTRLKAAVGELPEKSKLQEIYQELTRLKAAVGELPEKSKLQEIYQELTELKAAVGELPEKSKLQEIYQELTQLKAAVGELPDQSKQQQIYQELTDLKTAFERLCRHCPKDWTFFQGNCYFMSNSQRNWHDSVTACQEVRAQLVVIKTAEEQNFLQLQTSRSNRFSWMGLSDLNQEGTWQWVDGSPLSPSFQRYWNSGEPNNSGNEDCAEFSGSGWNDNRCDVDNYWICKKPAACFRDE
glycan array binding signal (z-score) [11]: 1.64 | glycan array binding signal (z-score) [12]: -0.981

B3: Malectin (Homo sapiens), Q14165 (protein)
chain: MLGAWAVEGTAVALLRLLLLLLPPAIRGPGLGVAGVAGAAGAGLPESVIWAVNAGGEAHVDVHGIHFRKDPLEGRVGRASDYGMKLPILRSNPEDQILYQTERYNEETFGYEVPIKEEGDYVLVLKFAEVYFAQSQQKVFDVRLNGHVVVKDLDIFDRVGHSTAHDEIIPMSIRKGKLSVQGEVSTFTGKLYIEFVKGYYDNPKVCALYIMAGTVDDVPKLQPHPGLEKKEEEEEEEEYDEGSNLKKQTNKNRVQSGPRTPNPYASDNSSLMFPILVAFGVFIPTLFCLCRL
glycan array binding signal (z-score) [13]: 5.02 | glycan array binding signal (z-score) [14]: -0.172 | glycan array binding signal (z-score) [15]: -0.012 | glycan array binding signal (z-score) [16]: -0.337 | glycan array binding signal (z-score) (Glc(b1-4)Glc(b1-4)Glc): -0.412

B4: Unk16A (Cellvibrio mixtus), Q336L6 (protein)
chain: VAYNTTGASSSAASSSAPSSASSSSSSAAPVLLSQGRPVTASSNFQPAANAVDGNGGTRWESTHGVSPSWIMVDLGSSKNLSQVIIDWEAANAANYLVQASNNGMSWTTLKIITTGAFGDRTDTHSVAGNYRYVRIYATARSAGNQWGYSIWELKITGN
glycan array binding signal (z-score) (Glc(a1-2)Glc(a1-2)Glc): -0.668 | glycan array binding signal (z-score) [17]: -0.662 | glycan array binding signal (z-score) [18]: 2.23 | glycan array binding signal (z-score) [11]: 3.49 | glycan array binding signal (z-score) [19]: 2.77 | glycan array binding signal (z-score) [20]: 4.32 | glycan array binding signal (z-score) [21]: -0.192 | glycan array binding signal (z-score) [22]: -0.479 | glycan array binding signal (z-score) [23]: -0.167 | glycan array binding signal (z-score) [24]: -0.398 | glycan array binding signal (z-score) (Glc(b1-6)Glc(b1-6)Glc): -0.248 | glycan array binding signal (z-score) [10]: 0.062
